PME-1 inh: PME-1 (human) inhibition | Q9Y570 | recombinant PME-1, FP-Rh probe fluorescence polarization | inhibition, % at 5.9 µM | hit rate 0.53% among 320,000;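 active means inhibition above the campaign mean of all compounds plus 3 SD, cut at about 26% in these data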;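 further: competitive labeling of PME-1 active site by serine hydrolase directed probe; 0% = PME-1 with DMSO and 100% = wells lacking PME-1 enzyme; inhibitors block probe labeling so polarization falls and inhibition rises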
Fam108B inh: counter-screen for RBBP9 inhibitors: inhibitors of mouse Fam108B | recombinant Fam108B, FP-Rh probe fluorescence polarization | inhibition, % at 9.51 µM | hit rate 0.33% among 300,000;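 active means inhibition above the screen mean inhibition plus 3 SD, computed separately per campaign, cut at about 18% in these data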;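 further: inhibitors lower polarization as less probe binds the enzyme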
PAD4 inh: inhibitors of human PAD4; recombinant PAD4, RCA probe fluorescence polarization; AID 485272; hit rate 0.41% among 330,000; Q9UM07; inhibition, % at 6.36 µM;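 active means percent inhibition above a cutoff equal to the mean of all tested compounds plus 3 SD, cut at about 15% in these data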;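 further: 0% = PAD4 with RCA probe and DMSO and 100% = probe without PAD4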
Target sequence (Q9UM07 whole entry, looked up): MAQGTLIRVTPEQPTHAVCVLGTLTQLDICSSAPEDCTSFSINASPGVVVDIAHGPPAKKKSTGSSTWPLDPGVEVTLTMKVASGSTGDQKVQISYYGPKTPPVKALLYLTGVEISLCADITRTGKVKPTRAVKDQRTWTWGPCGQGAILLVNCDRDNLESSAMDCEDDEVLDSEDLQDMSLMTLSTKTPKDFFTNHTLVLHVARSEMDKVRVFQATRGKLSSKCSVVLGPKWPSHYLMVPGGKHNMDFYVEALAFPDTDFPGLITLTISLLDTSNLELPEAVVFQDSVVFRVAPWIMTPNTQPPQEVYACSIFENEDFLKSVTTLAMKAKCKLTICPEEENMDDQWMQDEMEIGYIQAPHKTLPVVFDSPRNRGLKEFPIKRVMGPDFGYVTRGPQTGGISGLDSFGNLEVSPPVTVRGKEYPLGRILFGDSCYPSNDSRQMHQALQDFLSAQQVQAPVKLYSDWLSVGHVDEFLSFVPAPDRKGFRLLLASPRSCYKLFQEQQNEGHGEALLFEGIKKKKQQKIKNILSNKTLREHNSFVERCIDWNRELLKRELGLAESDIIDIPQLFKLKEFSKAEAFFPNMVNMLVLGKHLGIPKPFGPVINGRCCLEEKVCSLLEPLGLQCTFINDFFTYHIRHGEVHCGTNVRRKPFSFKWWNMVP
GSTO1 counter: counter-screen for RBBP9 inhibitors: inhibitors of human GSTO1. P78417. AID 1974. recombinant GSTO1, activity-based probe fluorescence polarization. hit rate 1.1% among 300,000. inhibition, % at 5.96 µM;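 active means inhibition above the campaign mean inhibition plus 3 SD, cut at about 35% in these data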;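 further: 0% = GSTO1-1 with DMSO and 100% = wells lacking GSTO1-1 enzyme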
LYPLA2 counter: blocks human lysophospholipase 2, a PME1 counter-screen; inhibition, % at 5.9 µM; O95372; hit rate 0.38% among 320,000; recombinant LYPLA2, FP-Rh probe fluorescence polarization;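 active means inhibition above the screen-wide mean plus 3 SD, limit set per campaign, cut at about 26% in these data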;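 further: 0% = LYPLA2 with DMSO and 100% = wells lacking LYPLA2 enzyme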
LYPLA1 inh: blocks human lysophospholipase 1, a PME1 counter-screen | recombinant LYPLA1, FP-Rh probe fluorescence polarization | inhibition, % at 5.9 µM | hit rate 0.16% among 320,000;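 active means inhibition above the mean of all tested compounds plus 3 SD, set per campaign, cut at about 14% in these data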;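 further: inhibitors block serine hydrolase probe labeling of LYPLA1 so polarization falls; 0% = enzyme with DMSO and 100% = wells lacking LYPLA1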
The depositor's hits bear a star; nt = not tested or not shown; ! = a repeat was not active. In the library only some 1.8% were active in any assay of this set; here they are far more common.

SMILES	PME-1 inh	Fam108B inh	PAD4 inh	GSTO1 counter	LYPLA2 counter	LYPLA1 inh
Cc1ccc(SCc2cc(=O)n3[nH]c(C)nc3n2)cc1	4.0	0.2	-7.0	-0.2	-3.7	-0.5
O=C(COC(=O)c1cccc2c1C(=O)c1ccccc1C2=O)NC1CCCCC1	40.8*	6.7	-11.8	6.8	2.5	3.7
CCCCNc1cc(NC(C)=O)cc2cc(OC)c(OC)cc12	0.4	3.5	-14.1	35.0*	-8.2	-2.8
CCOC(=O)c1c2ccc(OCC(=O)NN)cc2n2ccccc12	7.5	2.1	-2.4	40.1*	3.7	4.5
Cn1ncc([N+](=O)[O-])c1C(=O)Nc1ccc(C2CCCCC2)cc1	-3.1	-7.5	-5.6	-0.9	-2.7	-0.8
O=C(NNC(=O)c1cc(O)c(O)c(O)c1)NC1CCCCC1	5.4	3.8	2.0	35.9*	4.3	0.6
CC(C)c1onc(C(=O)NC2CCCCC2)c1[N+](=O)[O-]	1.4	0.1	5.7	36.9*	3.3	1.7
COc1ccc(C(=O)NC(C(=O)NCCc2ccc3c(c2)OCCO3)C(C)C)cc1 (stereo unspecified)	2.8	0.0	-3.3	3.8	1.5	0.4
O=C(O)c1ccc2cccnc2n1	-0.7	5.3	-6.5	-1.0	5.8	-3.6
O=C(COc1ccc(S(=O)(=O)N2CCCC2)cc1)Nc1ccc2c(c1)OCCO2	-3.8	-6.7	-0.6	2.9	13.2	-0.4
CCOc1ccc(NC(=O)c2sccc2-n2cccc2)cc1	1.3	2.0	-7.1	1.1	3.4	0.9
CN(C(=O)c1ccc(NC(=O)Cc2cccc(NC(=O)C3CCCN(C(=O)CCc4ccccc4)C3)c2)cc1)C1CCCC1 (stereo unspecified)	-5.6	nt	-0.9	nt	-1.0	-0.9
COc1ccc(N2C(=O)CSC23C(=O)Nc2ccccc23)cc1OC (stereo unspecified)	3.6	-2.5	6.7	-3.0	0.2	-0.9
COc1ccc(Cn2c(N)c(C#N)c3nc4ccccc4nc32)cc1	0.1	2.3	-16.3	38.6*	-0.1	-7.5
CC(C)(C)c1nnc(NS(=O)(=O)c2cc(Cl)ccc2Cl)s1	-3.7	-2.2	-1.7	-2.0	-3.3	-8.1
Cc1ccc(CC2CC(=O)N(C(Cc3ccccc3)C(=O)O)C2=O)cc1 (stereo unspecified)	1.9	1.2	-5.9	35.8*	5.3	3.7
CC(C)(C)c1ccc(NC(=O)COC(=O)c2ccc([N+](=O)[O-])s2)cc1	32.8*	11.7	-14.0	39.5*	16.1	-0.3
Nc1nnc(SCC(=O)OCC(=O)Nc2ccccc2)s1	-0.3	-1.6	-2.9	0.3	7.2	-3.8
CCCn1c2c(c(O)c(C(=O)Nc3ccccc3)c1=O)CCCC2	3.9	-9.4	-4.7	5.8	-0.8	-5.9
CC1=C(C(=O)OCC(C)C)C2(O)C(=O)c3ccccc3C2(O)N1 (stereo unspecified)	6.3	-0.5	-6.0	68.2*	2.3	-4.0
CN(Cc1ccc(Cl)cc1)C(=O)CCl	-3.0	-2.5	-2.1	86.4*	3.2	-1.1
COc1cccc(/C=N/Nc2nc3ccccc3n3cnnc23)c1	-13.6	1.5	-3.7	-2.9	-1.6	-1.7
CCCN(CC(=O)Nc1ccccc1C)C(=O)COC(=O)CSc1ccc([N+](=O)[O-])cc1	28.1*	0.7	11.9	7.3	1.7	-1.6
COc1ccc(S(=O)(=O)N2C(=O)/C(=C3\SC(N)=NC3=O)c3ccccc32)cc1	6.3	6.2	-4.6	-0.7	-0.5	2.1
Nc1nc(CSc2nc3ccccc3s2)nc(Nc2ccccc2)n1	-56.8	-14.3	6.0	-6.8	-18.8	-15.5
SMILES	PME-1 inh	Fam108B inh	PAD4 inh	GSTO1 counter	LYPLA2 counter	LYPLA1 inh
COC(=O)c1ccc(NC(=O)Nc2ccc(OC)cc2)cc1	28.9*	5.4	-0.6	14.4	-6.1	-2.1
COc1ccc(C(=O)OCC(=O)NC23CC4CC(CC(C4)C2)C3)c(OC)c1OC	6.6	nt	3.7	nt	-2.5	0.8
COc1cc(/C=N/NC(=O)[C@H](Cc2c[nH]c3ccccc23)NC(=O)OCC(C)C)cc([N+](=O)[O-])c1O	29.8*	9.2	3.9	20.6	-3.8	2.7
Cn1cc(S(=O)(=O)Nc2ccc3c(c2)OCCO3)cn1	1.3	7.4	-5.6	8.2	-2.7	-0.6
CCCC(=O)Oc1ccc(C2NC(=O)c3ccccc3O2)cc1 (stereo unspecified)	-8.9	0.9	0.4	-2.1	-1.2	1.9
N#C/C(Cn1c[n+](NC(=O)Nc2ccccc2)cn1)=N/O	1.0	-4.6	-2.2	4.3	-0.3	-0.3
Cc1ccc(-c2[nH]nc3c2C(c2ccoc2)C(C#N)=C(N)O3)cc1C (stereo unspecified)	-3.0	-2.6	-15.2	44.2*	5.5	2.4
O=C(O)c1ccc(N/N=C/c2ccc(-c3ccc(Br)cc3)o2)cc1	32.9*	13.2	-1.6	17.7	7.1	3.3
CC(=O)c1ccccc1OCC(O)CN1CCN(CCN2C(=O)c3cccc4cccc(c34)C2=O)CC1 (stereo unspecified)	0.4	3.1	0.1	7.6	39.1*	3.5
Cc1nn(Cc2ccccc2)c2c1C(c1cccnc1)C(C#N)=C(N)O2 (stereo unspecified)	0.7	0.4	-0.1	15.9	-4.7	-2.2
O=C(Cc1cc(=O)[nH][nH]1)N/N=C/c1cccc(Cl)c1Cl	-0.1	-3.8	-9.6	35.5*!	-2.9	1.6
COc1ccc(-c2cc(C(=O)Nc3c(C)nn(Cc4ccccc4Cl)c3C)no2)cc1OC	-8.6	-5.2	0.0	-3.4	4.3	-1.0
Cc1[nH]c2c(C)cccc2c1CC(=O)O	0.6	2.0	-3.9	-2.0	-7.8	-1.4
O=C(O[C@@H]1OC2COC(=O)c3cc(O)c(O)c(O)c3-c3c(cc(O)c(O)c3O)C(=O)O[C@@H]([C@H]1O)[C@@H]2O)c1cc(O)c(O)c(O)c1	-31.9	15.9	10.2	73.4*	-6.6	-12.1
CC(C)(C)c1ccc(OCc2cnc(Cl)s2)cc1	-1.3	-1.3	-0.2	6.0	3.1	-1.9
COc1ccc(C2CC(c3ccc(Cl)c(Cl)c3)Nc3nc(N)nn32)cc1 (stereo unspecified)	0.2	0.7	-1.4	-0.5	5.7	2.8
COc1ccc(C(=O)Oc2ccc3ccc(=O)oc3c2)cc1	-1.6	5.2	0.7	0.5	9.3	-4.0
CC(C)(C)OC(=O)N1CCC(c2cc(=O)n3[nH]c(-c4ccc(Cl)cc4)cc3n2)CC1	-8.0	-1.0	0.1	-4.1	-0.2	1.0
CCN1C/C(=C/c2ccc(OC)c(O)c2)C(=O)/C(=C/c2ccc(OC)c(O)c2)C1	2.0	-4.0	-2.0	26.1	4.4	3.7
O=C(O)c1cc(-c2ccc(/C=N/NC(=S)Nc3ccccc3)o2)ccc1Cl	21.6	4.5	-2.3	48.2*	1.4	2.6
O=C1c2cccc(OCC(=O)N3N=C(c4cccs4)CC3c3ccc(F)cc3)c2CCN1Cc1cccnc1 (stereo unspecified)	-6.2	6.3	-0.7	-4.4	37.5*	-4.8

Screening data: PubChem, The Scripps Research Institute Molecular Screening Center
